One sequence from paper PMC7862700, “An all-to-all approach to the identification of sequence-specific readers for epigenetic DNA modifications on cytosine” can be followed below.

Assay in all cases: DAPPL (digital affinity profiling via proximity ligation, sequencing); 10 mM Tris-HCl pH 7.5, 50 mM NaCl, 1 mM DTT, 4% glycerol, room temperature, 30 min; GST-TFs on glutathione beads, 16-mer random dsDNA library, 0.1% formaldehyde crosslink after washing; high values mean tight binding
Assay [1] deals with T1, FLI1 (Homo sapiens, UniProt Q01543 1-452).
T1 sequence: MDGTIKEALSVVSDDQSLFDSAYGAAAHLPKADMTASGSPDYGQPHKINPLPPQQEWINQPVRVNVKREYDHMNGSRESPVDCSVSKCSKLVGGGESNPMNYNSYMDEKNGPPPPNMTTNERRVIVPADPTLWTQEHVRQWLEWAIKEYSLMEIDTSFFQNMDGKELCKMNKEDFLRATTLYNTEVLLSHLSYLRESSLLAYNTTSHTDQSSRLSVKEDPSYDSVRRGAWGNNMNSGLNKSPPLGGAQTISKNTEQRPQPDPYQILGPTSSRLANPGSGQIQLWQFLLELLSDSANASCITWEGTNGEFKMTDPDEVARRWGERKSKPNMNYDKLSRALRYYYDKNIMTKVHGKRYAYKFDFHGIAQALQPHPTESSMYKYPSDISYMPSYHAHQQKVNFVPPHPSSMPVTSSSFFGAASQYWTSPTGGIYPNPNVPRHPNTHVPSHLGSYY
The conditions noted are these: protein: recombinant; tags: N-terminal GST; dsDNA, one strand shown. The method in brief:
(§1)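 The binding signal reported is, for every hexamer, its read frequency for a factor over its read frequency for the tag-only sample. Reads came from pools of yeast-expressed, GST-fused human transcription factors on glutathione beads, barcoded with DNA and mixed with that sample, which were incubated with 200 nmole of a random double-stranded 16-mer DNA library in Tris/NaCl/DTT/glycerol buffer at room temperature for 30 min. After washing, the pools were crosslinked with 0.1% formaldehyde, proximity-ligated with BsaI/T4 ligase for 1 h at 37 °C, PCR-amplified and sequenced on an Illumina NextSeq500.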

Assay [2] concerns the target T2, ELK1 (Homo sapiens, UniProt P19419 1-428).
T2 sequence: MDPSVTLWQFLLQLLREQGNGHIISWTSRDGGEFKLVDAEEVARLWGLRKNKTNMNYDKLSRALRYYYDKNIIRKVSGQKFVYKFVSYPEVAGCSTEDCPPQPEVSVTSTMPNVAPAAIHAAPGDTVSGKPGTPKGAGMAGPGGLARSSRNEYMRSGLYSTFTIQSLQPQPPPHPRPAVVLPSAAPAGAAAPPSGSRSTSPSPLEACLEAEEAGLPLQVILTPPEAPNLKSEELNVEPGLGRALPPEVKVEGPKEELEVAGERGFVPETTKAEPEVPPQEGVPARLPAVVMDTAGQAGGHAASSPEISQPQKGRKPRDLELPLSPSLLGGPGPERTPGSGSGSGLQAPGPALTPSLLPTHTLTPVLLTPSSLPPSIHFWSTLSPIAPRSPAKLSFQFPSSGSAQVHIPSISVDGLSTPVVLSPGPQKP
Particulars: protein: recombinant; tags: N-terminal GST; dsDNA, one strand shown. In a few lines:
as §1

In assay [3] the target is T3, GABPA (Homo sapiens, UniProt Q06546 1-454).
T3 sequence: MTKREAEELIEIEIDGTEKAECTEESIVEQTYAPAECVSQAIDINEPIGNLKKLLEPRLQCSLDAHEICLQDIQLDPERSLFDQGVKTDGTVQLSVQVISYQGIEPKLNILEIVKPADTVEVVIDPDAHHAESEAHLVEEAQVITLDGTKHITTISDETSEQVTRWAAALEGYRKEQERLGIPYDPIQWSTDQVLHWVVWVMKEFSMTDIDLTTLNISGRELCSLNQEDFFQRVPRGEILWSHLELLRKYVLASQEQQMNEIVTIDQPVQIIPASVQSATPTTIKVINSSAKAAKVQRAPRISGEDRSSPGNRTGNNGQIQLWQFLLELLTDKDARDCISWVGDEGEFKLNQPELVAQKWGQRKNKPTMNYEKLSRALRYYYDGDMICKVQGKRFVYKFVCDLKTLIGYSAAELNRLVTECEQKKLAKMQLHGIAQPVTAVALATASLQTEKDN
Particulars: protein: recombinant; tags: N-terminal GST; dsDNA, one strand shown. The method in brief:
as §1

Assay [4] deals with T4, ERG (Homo sapiens, UniProt P11308 1-479).
T4 sequence: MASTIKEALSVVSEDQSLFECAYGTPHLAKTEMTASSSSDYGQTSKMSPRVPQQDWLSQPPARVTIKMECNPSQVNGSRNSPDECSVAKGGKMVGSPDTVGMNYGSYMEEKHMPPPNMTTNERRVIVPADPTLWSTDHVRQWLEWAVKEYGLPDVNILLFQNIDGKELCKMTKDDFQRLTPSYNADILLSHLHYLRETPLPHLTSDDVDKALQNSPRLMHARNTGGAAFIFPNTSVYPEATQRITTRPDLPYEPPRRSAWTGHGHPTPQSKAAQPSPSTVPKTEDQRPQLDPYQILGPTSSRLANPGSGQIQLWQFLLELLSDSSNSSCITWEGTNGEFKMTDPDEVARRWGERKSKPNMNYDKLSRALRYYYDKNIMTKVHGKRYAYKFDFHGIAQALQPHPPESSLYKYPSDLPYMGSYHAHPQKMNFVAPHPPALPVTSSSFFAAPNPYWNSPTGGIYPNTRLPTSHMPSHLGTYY
The conditions noted are these: protein: recombinant; tags: N-terminal GST; dsDNA, one strand shown. The method in brief:
as §1

Assay [5] deals with ELF1 (Homo sapiens, UniProt P32519 1-619). The conditions noted are these: protein: recombinant; tags: N-terminal GST; dsDNA, one strand shown. The method in brief:
as §1

Assay [6] addresses T5, EHF (Homo sapiens, UniProt Q9NZC4 1-300).
T5 sequence: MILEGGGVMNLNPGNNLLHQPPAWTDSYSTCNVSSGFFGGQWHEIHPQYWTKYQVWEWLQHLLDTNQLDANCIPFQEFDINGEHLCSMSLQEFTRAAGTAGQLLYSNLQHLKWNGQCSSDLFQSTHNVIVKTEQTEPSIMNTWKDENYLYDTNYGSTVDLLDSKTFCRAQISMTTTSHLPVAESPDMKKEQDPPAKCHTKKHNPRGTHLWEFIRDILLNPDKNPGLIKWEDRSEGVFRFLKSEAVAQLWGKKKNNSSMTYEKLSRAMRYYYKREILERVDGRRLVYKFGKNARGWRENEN
The conditions noted are these: protein: recombinant; tags: N-terminal GST; dsDNA, one strand shown. The method in brief: as §1

The target of assay [7] is SPI1 (Homo sapiens, UniProt P17947 1-270). The conditions noted are these: protein: recombinant; tags: N-terminal GST; dsDNA, one strand shown. In a few lines:
as §1

Assay [8] concerns the target SPIB (Homo sapiens, UniProt Q01892 1-262). The conditions noted are these: protein: recombinant; tags: N-terminal GST; dsDNA, one strand shown. In a few lines: as §1
For assay [9], the target named is T6, ELK3 (Homo sapiens, UniProt P41970 1-407).
T6 sequence: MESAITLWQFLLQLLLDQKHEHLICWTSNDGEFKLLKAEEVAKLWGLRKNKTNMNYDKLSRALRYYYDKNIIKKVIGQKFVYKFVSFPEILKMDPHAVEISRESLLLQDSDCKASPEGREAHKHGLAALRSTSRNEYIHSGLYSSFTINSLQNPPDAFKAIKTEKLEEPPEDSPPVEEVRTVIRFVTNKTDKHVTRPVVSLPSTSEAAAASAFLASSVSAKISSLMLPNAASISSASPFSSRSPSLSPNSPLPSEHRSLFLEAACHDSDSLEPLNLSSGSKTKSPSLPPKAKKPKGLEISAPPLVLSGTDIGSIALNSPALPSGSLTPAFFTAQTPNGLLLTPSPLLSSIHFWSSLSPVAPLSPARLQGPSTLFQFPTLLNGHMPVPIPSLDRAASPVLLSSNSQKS
Particulars: protein: recombinant; tags: N-terminal GST; dsDNA, one strand shown. The method in brief:
as §1

For assay [10], the target named is T7, FEV (Homo sapiens, UniProt Q99581 1-238).
T7 sequence: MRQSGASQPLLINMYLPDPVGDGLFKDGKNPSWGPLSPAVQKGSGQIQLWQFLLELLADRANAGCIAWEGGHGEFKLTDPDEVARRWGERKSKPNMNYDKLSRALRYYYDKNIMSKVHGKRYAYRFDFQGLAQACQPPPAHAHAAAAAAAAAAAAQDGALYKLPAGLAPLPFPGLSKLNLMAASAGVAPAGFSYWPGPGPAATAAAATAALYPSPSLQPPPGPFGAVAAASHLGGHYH
Particulars: protein: recombinant; tags: N-terminal GST; dsDNA, one strand shown. The method in brief: as §1

The target of assay [11] is ETV5 (Homo sapiens, UniProt P41161 1-510). The conditions noted are these: protein: recombinant; tags: N-terminal GST; dsDNA, one strand shown. In a few lines: as §1
The target of assay [12] is HSF1 (Homo sapiens, UniProt Q00613 1-529). Particulars: protein: recombinant; tags: N-terminal GST; chain copies: 3; dsDNA, one strand shown. The method in brief:
as §1

The target of assay [13] is T8, SPIC (Homo sapiens, UniProt Q8N5J4 1-248).
T8 sequence: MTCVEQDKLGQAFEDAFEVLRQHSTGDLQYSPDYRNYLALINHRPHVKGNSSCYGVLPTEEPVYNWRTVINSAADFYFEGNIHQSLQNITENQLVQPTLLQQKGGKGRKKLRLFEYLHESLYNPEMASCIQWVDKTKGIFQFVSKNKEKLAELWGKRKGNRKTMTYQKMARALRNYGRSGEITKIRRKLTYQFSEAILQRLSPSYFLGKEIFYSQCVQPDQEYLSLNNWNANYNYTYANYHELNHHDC
Particulars: protein: recombinant; tags: N-terminal GST; dsDNA, one strand shown. The method in brief:
as §1

Assay [14] addresses ELF4 (Homo sapiens, UniProt Q99607 1-663). The conditions noted are these: protein: recombinant; tags: N-terminal GST; dsDNA, one strand shown. The method in brief:
as §1

The target in assay [15] is T9, ELK4 (Homo sapiens, UniProt P28324-2 1-405).
T9 sequence: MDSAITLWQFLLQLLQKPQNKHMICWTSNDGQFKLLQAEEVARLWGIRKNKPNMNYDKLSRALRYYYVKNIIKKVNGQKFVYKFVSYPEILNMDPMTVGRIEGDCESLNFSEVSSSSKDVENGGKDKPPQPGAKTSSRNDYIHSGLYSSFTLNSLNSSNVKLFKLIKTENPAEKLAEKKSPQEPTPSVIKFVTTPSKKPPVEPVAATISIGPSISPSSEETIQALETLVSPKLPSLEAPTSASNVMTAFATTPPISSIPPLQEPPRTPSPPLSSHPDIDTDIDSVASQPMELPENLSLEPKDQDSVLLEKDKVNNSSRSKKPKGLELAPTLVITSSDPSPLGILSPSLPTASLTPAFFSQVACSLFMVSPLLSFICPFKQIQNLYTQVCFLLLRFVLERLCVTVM
Particulars: protein: recombinant; tags: N-terminal GST; dsDNA, one strand shown. The method in brief: as §1

Assay [16] addresses T10, ETV2 (Homo sapiens, UniProt O00321 1-342).
T10 sequence: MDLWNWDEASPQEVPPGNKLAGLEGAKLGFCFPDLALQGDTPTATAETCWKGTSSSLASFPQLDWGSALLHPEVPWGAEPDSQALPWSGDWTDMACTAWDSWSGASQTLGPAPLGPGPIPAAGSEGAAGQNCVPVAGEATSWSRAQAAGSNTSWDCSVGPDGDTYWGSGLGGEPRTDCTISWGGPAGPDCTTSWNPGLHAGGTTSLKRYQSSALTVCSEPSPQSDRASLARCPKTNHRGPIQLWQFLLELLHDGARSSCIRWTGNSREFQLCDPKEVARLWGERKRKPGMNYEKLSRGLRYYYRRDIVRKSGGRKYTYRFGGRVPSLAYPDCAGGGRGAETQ
Particulars: protein: recombinant; tags: N-terminal GST; dsDNA, one strand shown. The method in brief: as §1

The target in assay [17] is T11, ELF3 (Homo sapiens, UniProt P78545 1-371).
T11 sequence: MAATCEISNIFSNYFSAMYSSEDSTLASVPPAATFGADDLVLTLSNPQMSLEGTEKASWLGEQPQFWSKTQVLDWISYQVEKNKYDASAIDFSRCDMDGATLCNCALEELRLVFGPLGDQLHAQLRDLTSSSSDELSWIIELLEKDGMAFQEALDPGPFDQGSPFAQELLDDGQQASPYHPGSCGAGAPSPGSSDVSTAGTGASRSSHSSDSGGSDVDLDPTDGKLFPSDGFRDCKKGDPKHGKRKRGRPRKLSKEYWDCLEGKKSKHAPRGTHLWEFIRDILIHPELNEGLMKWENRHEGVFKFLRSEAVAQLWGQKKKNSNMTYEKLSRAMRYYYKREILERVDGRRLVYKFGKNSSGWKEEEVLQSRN
The conditions noted are these: protein: recombinant; tags: N-terminal GST; dsDNA, one strand shown. In a few lines: as §1

Assay [18] deals with CRX (Homo sapiens, UniProt O43186 1-299). The conditions noted are these: protein: recombinant; tags: N-terminal GST; dsDNA, one strand shown. In a few lines: as §1
The target in assay [19] is ETV1 (Homo sapiens, UniProt P50549 1-477). The conditions noted are these: protein: recombinant; tags: N-terminal GST; dsDNA, one strand shown. The method in brief:
as §1

Sequence of ELF1 (P32519 whole entry): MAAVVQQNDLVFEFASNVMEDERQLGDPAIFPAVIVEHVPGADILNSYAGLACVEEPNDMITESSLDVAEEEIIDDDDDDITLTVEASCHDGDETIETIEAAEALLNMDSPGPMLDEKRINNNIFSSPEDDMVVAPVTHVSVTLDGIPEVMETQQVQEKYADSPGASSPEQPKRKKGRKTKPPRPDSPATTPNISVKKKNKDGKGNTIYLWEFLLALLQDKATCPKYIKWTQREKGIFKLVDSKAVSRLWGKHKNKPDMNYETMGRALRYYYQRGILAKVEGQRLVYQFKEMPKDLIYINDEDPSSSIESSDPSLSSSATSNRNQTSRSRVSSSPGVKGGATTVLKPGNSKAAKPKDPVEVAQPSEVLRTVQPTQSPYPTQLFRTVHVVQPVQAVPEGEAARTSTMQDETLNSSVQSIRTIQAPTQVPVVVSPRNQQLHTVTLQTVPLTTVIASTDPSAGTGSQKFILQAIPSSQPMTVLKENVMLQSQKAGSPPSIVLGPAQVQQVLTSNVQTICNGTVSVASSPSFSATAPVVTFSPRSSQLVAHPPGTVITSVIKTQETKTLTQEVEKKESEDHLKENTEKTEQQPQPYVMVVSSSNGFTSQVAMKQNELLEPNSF
Sequence of SPIB (Q01892 whole entry): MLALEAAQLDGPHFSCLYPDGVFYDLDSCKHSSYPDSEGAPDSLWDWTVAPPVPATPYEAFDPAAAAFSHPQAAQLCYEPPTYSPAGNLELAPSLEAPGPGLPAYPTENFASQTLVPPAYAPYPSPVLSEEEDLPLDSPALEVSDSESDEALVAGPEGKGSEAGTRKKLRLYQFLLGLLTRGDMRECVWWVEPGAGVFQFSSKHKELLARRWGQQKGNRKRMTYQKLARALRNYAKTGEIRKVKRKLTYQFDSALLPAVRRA
Sequence of ELF4 (Q99607 whole entry): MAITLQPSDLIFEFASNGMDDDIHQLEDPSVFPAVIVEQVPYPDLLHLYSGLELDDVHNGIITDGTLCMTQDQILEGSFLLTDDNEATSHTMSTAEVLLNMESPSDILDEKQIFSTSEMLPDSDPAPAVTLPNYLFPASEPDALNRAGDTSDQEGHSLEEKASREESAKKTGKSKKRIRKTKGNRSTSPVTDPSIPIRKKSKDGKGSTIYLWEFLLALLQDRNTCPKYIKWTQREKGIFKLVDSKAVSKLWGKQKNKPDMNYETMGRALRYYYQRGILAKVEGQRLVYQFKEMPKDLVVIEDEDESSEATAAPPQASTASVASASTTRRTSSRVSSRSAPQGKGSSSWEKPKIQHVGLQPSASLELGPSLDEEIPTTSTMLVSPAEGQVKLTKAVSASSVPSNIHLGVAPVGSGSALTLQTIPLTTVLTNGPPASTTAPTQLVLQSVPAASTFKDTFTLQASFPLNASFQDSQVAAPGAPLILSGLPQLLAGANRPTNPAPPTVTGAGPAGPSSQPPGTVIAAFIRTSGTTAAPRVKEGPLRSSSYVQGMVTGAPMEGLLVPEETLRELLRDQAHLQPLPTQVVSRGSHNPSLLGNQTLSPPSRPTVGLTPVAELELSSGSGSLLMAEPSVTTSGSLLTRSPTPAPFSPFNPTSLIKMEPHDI
Sequence of CRX (O43186 whole entry): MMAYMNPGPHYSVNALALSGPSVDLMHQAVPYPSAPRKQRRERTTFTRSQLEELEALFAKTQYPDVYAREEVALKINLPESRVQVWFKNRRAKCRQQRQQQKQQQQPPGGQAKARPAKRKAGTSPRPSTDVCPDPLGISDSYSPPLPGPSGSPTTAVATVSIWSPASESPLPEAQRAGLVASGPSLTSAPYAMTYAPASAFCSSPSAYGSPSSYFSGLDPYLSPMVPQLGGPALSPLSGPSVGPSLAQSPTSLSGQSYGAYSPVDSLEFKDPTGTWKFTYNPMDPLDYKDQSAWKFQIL
Sequence of HSF1 (Q00613 whole entry): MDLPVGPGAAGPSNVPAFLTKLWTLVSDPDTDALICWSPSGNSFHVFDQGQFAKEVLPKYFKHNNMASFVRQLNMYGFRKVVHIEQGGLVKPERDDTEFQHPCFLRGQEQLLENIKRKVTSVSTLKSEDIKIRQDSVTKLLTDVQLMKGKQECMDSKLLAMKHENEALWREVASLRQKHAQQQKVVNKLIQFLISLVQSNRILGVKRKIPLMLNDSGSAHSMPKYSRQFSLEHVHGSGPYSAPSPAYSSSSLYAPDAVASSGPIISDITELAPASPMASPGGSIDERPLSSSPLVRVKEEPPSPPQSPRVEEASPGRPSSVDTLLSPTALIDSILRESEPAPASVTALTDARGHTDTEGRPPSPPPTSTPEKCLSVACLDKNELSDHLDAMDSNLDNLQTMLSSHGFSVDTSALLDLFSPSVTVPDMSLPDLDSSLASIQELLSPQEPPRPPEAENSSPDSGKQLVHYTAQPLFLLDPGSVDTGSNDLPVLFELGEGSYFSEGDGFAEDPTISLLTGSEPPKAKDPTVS
Sequence of ETV5 (P41161 whole entry): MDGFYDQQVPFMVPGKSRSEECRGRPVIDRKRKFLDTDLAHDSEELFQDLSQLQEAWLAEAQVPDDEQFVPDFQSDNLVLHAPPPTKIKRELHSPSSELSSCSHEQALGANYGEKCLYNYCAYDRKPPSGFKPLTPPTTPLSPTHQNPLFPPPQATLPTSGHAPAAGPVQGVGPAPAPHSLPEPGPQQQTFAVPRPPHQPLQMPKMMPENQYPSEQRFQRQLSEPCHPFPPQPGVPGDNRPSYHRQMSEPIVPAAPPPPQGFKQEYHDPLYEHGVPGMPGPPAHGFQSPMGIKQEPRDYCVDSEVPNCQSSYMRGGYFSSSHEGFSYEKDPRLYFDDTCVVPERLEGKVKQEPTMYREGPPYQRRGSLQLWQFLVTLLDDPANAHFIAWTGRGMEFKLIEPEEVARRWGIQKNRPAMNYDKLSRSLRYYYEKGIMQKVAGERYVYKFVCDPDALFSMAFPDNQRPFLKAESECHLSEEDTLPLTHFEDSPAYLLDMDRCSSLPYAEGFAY
Sequence of ETV1 (P50549 whole entry): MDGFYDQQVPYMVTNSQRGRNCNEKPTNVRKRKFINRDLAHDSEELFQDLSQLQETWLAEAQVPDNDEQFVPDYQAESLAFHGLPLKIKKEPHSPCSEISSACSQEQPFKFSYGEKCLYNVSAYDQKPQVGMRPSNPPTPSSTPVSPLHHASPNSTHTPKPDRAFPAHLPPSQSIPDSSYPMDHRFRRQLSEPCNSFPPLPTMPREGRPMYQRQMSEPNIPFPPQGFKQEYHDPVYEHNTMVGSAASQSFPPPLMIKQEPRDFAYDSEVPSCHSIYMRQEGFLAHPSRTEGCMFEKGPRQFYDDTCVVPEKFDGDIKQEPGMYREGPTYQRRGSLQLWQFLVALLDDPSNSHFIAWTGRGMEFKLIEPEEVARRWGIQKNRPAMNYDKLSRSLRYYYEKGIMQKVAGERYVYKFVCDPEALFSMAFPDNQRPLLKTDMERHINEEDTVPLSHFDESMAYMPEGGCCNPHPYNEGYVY

GAATTC: the binding signal was 1.41 fold enrichment (6-mer frequency, TF over GST control) in assay [1]; 1.29 fold enrichment (6-mer frequency, TF over GST control) in assay [2]; 1.31 fold enrichment (6-mer frequency, TF over GST control) in [3]; 1.36 fold enrichment (6-mer frequency, TF over GST control) in [4]; 1.31 fold enrichment (6-mer frequency, TF over GST control) in assay [5]; 1.43 fold enrichment (6-mer frequency, TF over GST control) in [6]. In addition, the binding signal in assay [7] is 1.43 fold enrichment (6-mer frequency, TF over GST control); in assay [8], 1.38 fold enrichment (6-mer frequency, TF over GST control); in assay [9], 1.38 fold enrichment (6-mer frequency, TF over GST control); in assay [10] it was 1.39 fold enrichment (6-mer frequency, TF over GST control); in assay [11], 1.42 fold enrichment (6-mer frequency, TF over GST control); in [12] it was 1.59 fold enrichment (6-mer frequency, TF over GST control). In addition, the binding signal is 1.51 fold enrichment (6-mer frequency, TF over GST control) in assay [13]; 1.36 fold enrichment (6-mer frequency, TF over GST control) in [14]; 1.27 fold enrichment (6-mer frequency, TF over GST control) in assay [15]; 1.39 fold enrichment (6-mer frequency, TF over GST control) in assay [16]; 1.13 fold enrichment (6-mer frequency, TF over GST control) in [17]; 1.14 fold enrichment (6-mer frequency, TF over GST control) in assay [18]. Moreover, in [19], the binding signal is 1.34 fold enrichment (6-mer frequency, TF over GST control).
